Measurements as given in PubChem BioAssay AID2252 (Southern Research Specialized Biocontainment Screening …, 2010).
Among all 2,300 compounds or so, about 1,500 (65%) were called active. So high a share suggests a set chosen from earlier hits. Not all results are given here. A number with no mark means an inactive call. No rule for the calls is given here.

Experiment: PubChem AID 2252;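 also: 100% = mean of untreated cell control wells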
Details: THP-1 viability, CellTiter-Glo luminescence, 72 h; min viability: minimum viability across concentrations, hits give low values, concentration not given here; series mostly up to 50 µM; viability: at the top concentration

Point of comparison: `CC(=O)c1ccc(NC(=O)CN2CCCCCC2)cc1`, “viability” value 102%. Against it:
- COCCn1nnnc1C(c1cccc(OC)c1OC)N1CCN(C2CCCCC2)CC1 (stereo not given) — lower, 84%
- O=C(O)C1CCCCC1C(=O)NCCc1ccncc1 (stereo not given) — lower, 83.8%
- O=C(Nc1nccs1)c1ccc(Cl)cc1[N+](=O)[O-] — lower, 82.4%
- Cc1ccc2c(c1)C1CN(C)CCC1N2C(=O)COc1ccccc1F (stereo not given) — lower, 96%
- CCc1nc(C)ccc1OCC(=O)NCCCN(C)C — lower, 86.1%
- CN1C(=O)NC(c2cccc(O)c2)C(C(=O)c2cccs2)C1(O)C(F)(F)F (stereo not given) — lower, 94.4%
- Cc1cccc(N2C(=O)CS/C2=N\NC(=O)c2ccc(Br)cc2)c1C — lower, 98%
- N#Cc1nc(Cc2cccc3ccccc23)oc1NCCCN1CCOCC1 — lower, 85.9%
- Cc1ccc(/C=N/NC(=O)Cc2cccn2C)cc1 — lower, 84.8%
- O=C(Cc1ccccc1)NCC(=O)Nc1cccc(Cl)c1 — lower, 92.3%
- CSC(=Nc1ccc(Cl)cc1)N[n+]1ccccc1 — lower, 86.7%
- CC(=O)Nc1ccc(S(=O)(=O)Nc2nc3ccccc3nc2Nc2cccc(S(N)(=O)=O)c2)cc1 — lower, 92%
- COCCNC(=O)c1cccc(OC2CCN(Cc3ccccc3C)CC2)c1 — lower, 87.3%
- Cc1ccc(C(=O)N/N=C\c2sccc2C)cn1 — lower, 93.3%
- CN(C)CCCOC(=O)c1sc2ccccc2c1Cl — lower, 98.1%
- COc1c2ccccc2nc2ccccc12 — lower, 83.5%
- CCn1cc(C(=O)O)c(=O)c2cc(F)c(N3CCN(C(=S)NC(=O)c4ccc(Br)cc4)CC3)cc21 — lower, 86.4%
- O=C(NCc1ccccc1)N[C@@H](Cc1c[nH]c2ccccc12)C(=O)O — higher, 103%
- CCn1cc(C(=O)NCCO)c(=O)c2cc(F)c(N3CCN(C)CC3)cc21 — lower, 88.8%
- CCn1nnnc1NCc1cccc(Cl)c1 — lower, 86.5%
- O=C(O)c1cn(-c2ccc(F)cc2)c2cc(Cl)c(F)cc2c1=O — lower, 92.6%
- COc1cccc(NC(=O)CSc2nncn2-c2ccccn2)c1 — lower, 99.8%
- O=C(NC1CC1)C1CCN(C2CCN(C(=O)Cc3ccc(F)cc3)CC2)CC1 — higher, 103%
- O=C(NC(CO)C(O)c1ccc([N+](=O)[O-])cc1)C(Cl)Cl (stereo not given) — lower, 85.8%
- CN1CCCN(S(=O)(=O)c2ccc3ccccc3c2)CC1 — lower, 82.4%
- NS(=O)(=O)OCCCc1ccc(C(F)(F)F)cc1 — lower, 94%
- N#CCC(=O)N/N=C/c1ccccc1Cl — higher, 105%
- COc1ccc(-c2nc3ccc(C(=O)NCC(OC)OC)cc3nc2-c2ccc(OC)cc2)cc1 — lower, 81.2%
- Cc1cc(C)c(S(=O)(=O)Nc2ccccc2C(=O)OCC(=O)NCc2ccccc2)c(C)c1 — lower, 95.1%
- CCOC(=O)c1cccc(NC(=O)c2cccs2)c1 — lower, 85.5%
- Cc1ccc(NC(=O)c2cc(NC(=O)CCCC(=O)O)ccc2Cl)cc1Cl — lower, 84.2%
- O=C(CCCOc1ccc(Cl)cc1Cl)NNC(=O)C1CCC1 — lower, 91.4%
- CCCCN1/C(=C/c2cccc[n+]2C)Sc2cc(NC(C)=O)ccc21 — lower, 96.2%
- CC(C)CC(=O)N1CCN(C(=O)CCC2CCCC2)CC1 — lower, 94.8%
- O=C(NCc1cccnc1)C1c2ccccc2C(=O)N1Cc1ccccc1 (stereo not given) — lower, 100%
- O=Cc1ccc(O)cc1O — lower, 88.5%
- Cc1ccn2cc(-c3ccc4c(c3)NC(=O)CO4)nc2c1 — lower, 84.1%
- O=C(CN(C(=O)CNS(=O)(=O)c1ccccc1)C1CCCC1)NCc1ccco1 — lower, 101%
- O=c1[nH]cc(N=Cc2cc([N+](=O)[O-])ccc2O)c(=O)[nH]1 — lower, 90.4%
- CC(Sc1nc2ccccc2o1)C(=O)O (stereo not given) — lower, 88.5%
- Cc1cc(C)cc(CSc2nnc(C)c(=O)[nH]2)c1 — lower, 95.4%
- CCCCN(C)C(=O)c1ccc(S(=O)(=O)N2CCOCC2)cc1 — lower, 100%
- COc1ccc(-c2nnn(-c3ccc(Cl)cc3Cl)c2N)cc1 — lower, 84%
- Cc1cc(C)c2c(N)c(C(=O)c3ccc(Cl)c(Cl)c3)sc2n1 — lower, 100%
- Cn1c(-c2ccc(CN3CCCCC3)o2)nc2ccccc21 — lower, 84.1%
- O=C(NCC1CCCO1)c1cc2ccccc2oc1=O (stereo not given) — lower, 100%
- CN(C)C(=O)CSc1nnc(Cc2ccc([N+](=O)[O-])cc2)o1 — lower, 88.6%
- CSc1nc2ccc(Cl)cc2[nH]1 — lower, 86%
- Cn1cc(S(=O)(=O)NCC2CCCO2)c(=O)n(C)c1=O (stereo not given) — lower, 84.8%
- Cc1cc(N2CCCCC2)c(F)cc1[N+](=O)[O-] — higher, 106%
- O=C(N/N=C/c1ccc(-c2ccc(Br)cc2)o1)c1ccc2c(c1)OCO2 — lower, 86%
- Cc1ccc(-n2ncc3c(=O)[nH]cnc32)c(C)c1 — lower, 88.9%
- CC(=O)N1CSCC1C(=O)N1CCN(c2ccc(N3CCOCC3)nn2)CC1 (stereo not given) — lower, 88.5%
- CCCCNC(=O)NS(=O)(=O)c1ccc(C(=O)OC)o1 — lower, 95.1%
- O=C(c1cccs1)N1CCC(N2CCN(c3ccccc3)CC2)CC1 — lower, 86.8%
- N#Cc1c(/N=C/c2cccs2)sc2c1CCCCC2 — lower, 93.7%
- Cc1ccc(NC(=O)CCNC(=O)c2ccccc2)cc1F — higher, 105%
- Cc1c(/C=N/NC(=O)c2sc3ccccc3c2Cl)cnn1C — lower, 96%
- Cc1cc(C)cc(N(C(=O)CNC(=O)c2cccs2)C(C(=O)NC2CCCC2)c2cccnc2)c1 (stereo not given) — higher, 106%
- CC(C)OC(=O)Cn1c(=O)sc2ccccc21 — lower, 95%
- CC(=O)Nc1cccc(NS(=O)(=O)Cc2ccc(Cl)cc2)c1 — lower, 87.5%
- COc1ccc(C(=O)NNS(=O)(=O)c2ccccc2)cc1OC — lower, 94.7%
- O=C(NCc1ccccc1)c1ccc(CNc2c(N3CCCC3)c(=O)c2=O)cc1 — lower, 99.5%
- C[C@H]1COc2c(N3CCN(C)CC3)c(F)cc3c(=O)c(C(=O)O)cn1c23 — lower, 95.3%
- CCCCc1cc(=O)oc2cc(C)cc(OCC(=O)NCC3CCC(C(=O)O)CC3)c12 (stereo not given) — lower, 93.5%
- Cc1ccc(CNC(=O)CCC(=O)Nc2nnc(C)s2)cc1 — lower, 93.7%
- CCOc1cc(S(=O)(=O)N2CCN(CC)CC2)ccc1Cl — lower, 93.8%
- O=C(NCc1ccc2c(c1)OCO2)c1ccc2c(c1)C(=O)N(Cc1cccnc1)C2=O — lower, 92.6%
- CCOC(=O)C1CCN(C(=O)CCc2nc3ccccc3[nH]2)CC1 — lower, 101%
- NS(=O)(=O)c1ccc(CCNS(=O)(=O)c2cccc(C(=O)O)c2)cc1 — higher, 108%
- O=C(NC(=O)c1ccccc1)OCC1CCCN2CCCCC12 (stereo not given) — lower, 94.6%
- N=c1ccccn1CC(O)COc1ccccc1 (stereo not given) — lower, 84.3%
- COc1cc(/C=C2/C(=O)NN(c3ccc(C)c(Cl)c3)C2=O)cc([N+](=O)[O-])c1O — lower, 85.9%
- O=C(O)c1ccc(S(=O)(=O)NC2CC2)cc1 — lower, 89.6%
- C#CCOCCOCCOCCNc1nc(N2CCN(C(=O)[C@H](Cc3ccc(O)cc3)n3cc([C@@H](N)C(C)CC)nn3)CC2)nc(N2CCN(C(=O)[C@H](Cc3cc4ccccc4[nH]3)n3cc([C@@H](N)Cc4ccc(O)cc4)nn3)CC2)n1 (stereo not given in full) — lower, 97.5%
- NC1=NC(c2cccc(O)c2)n2c(nc3ccccc32)N1 (stereo not given) — lower, 93.1%
- COc1ccc(CCC(=O)NCc2cn3ccccc3n2)cc1 — lower, 101%
- O=C(NC(O)C(=O)c1ccccc1)c1ccc(F)cc1 (stereo not given) — lower, 90.5%
- Cc1ccc(N2CC(C(=O)OCc3ccccc3F)CC2=O)cc1 (stereo not given) — higher, 107%
- CCn1cc(C(=O)O)c(=O)c2cc(F)c(N3CCN(C(=S)NC(=O)c4ccccc4C)CC3)cc21 — lower, 94.3%
- O=C(NC1CCCC1)c1ccc(Br)s1 — lower, 80.1%
- Cc1cccc(NCN2C(=O)c3ccccc3C2=O)c1 — the same, 102%
- Cc1cnc(NC(=O)CN2C(=O)C3CC=CCC3C2=O)s1 (stereo not given) — lower, 94.9%
- CC(C)c1ccc(C2C(C#N)=C(N)Oc3c2oc(CO)cc3=O)cc1 (stereo not given) — lower, 87.6%
- NC(=O)c1ccc(N=C2C(=O)Nc3ccc([N+](=O)[O-])cc32)cc1 — lower, 93%
- CC(/C=C\c1cccnc1)=C/C(=O)O — lower, 84.6%
- NCCCCCc1nnc(SCc2ccc(Cl)cc2Cl)o1 — lower, 90.7%
- COc1cc2c(cc1OC)CN(C(=O)CCCN1C(=O)c3ccccc3C1=O)CC2 — lower, 88.9%
- CCOC(=O)C1=C(C(C)=O)C(c2cccnc2)C(C#N)=C(N)O1 (stereo not given) — lower, 92.3%
- O=C(CSc1nc2c(c(=O)n1-c1ccc(F)cc1)SCC2)NCc1ccco1 — lower, 96.5%
- CC(C)n1cnnc1SCC(=O)Nc1ccc(Br)cc1F — lower, 94.9%
- Cc1nn(C)c(C)c1NC(=O)c1ccc(S(=O)(=O)N(C)C)cc1 — higher, 113%
- COc1ccc(C2C3=C(CC(C)(C)CC3=O)Nc3cc4c(cc32)OCO4)cc1 (stereo not given) — lower, 91.7%
- O=c1ccnc(Sc2ncccc2[N+](=O)[O-])[nH]1 — lower, 91.4%
- CC[C@H]1OC(=O)[C@H](C)[C@@H](O[C@H]2C[C@@](C)(OC)[C@@H](O)[C@H](C)O2)[C@H](C)[C@@H](O[C@@H]2O[C@H](C)C[C@H](N(C)C)[C@H]2O)[C@](C)(O)C[C@@H](C)CN(C)[C@H](C)[C@@H](O)[C@]1(C)O — lower, 98.5%
- COc1cc(NS(=O)(=O)c2ccc(NC(=S)Nc3ccccc3)cc2)nc(OC)n1 — lower, 91.8%
- O=C1CC(=O)CC(c2ccco2)C1 — higher, 103%
- CCn1c(CNC(=O)c2ccc(OC)cc2)nnc1SC — lower, 95.3%
- CC(=O)c1ccc(OC(=O)c2cc3ccccc3oc2=O)cc1 — lower, 96.3%
- COC(=O)c1cn(C(=O)c2ccco2)c2ccccc12 — lower, 83.7%
- CCN1CCN(Cc2ccc(NC(=O)c3ccc(C)c(NC(=O)C(=O)c4c[nH]c5ccccc45)c3)cc2C(F)(F)F)CC1 — lower, 89.8%
- Cn1nnnc1SCC(=O)Nc1ccccc1-c1ccccc1 — lower, 86.6%
- CCn1c(SCC(=O)Nc2oc(-c3ccccc3)c(-c3ccccc3)c2C#N)nnc1-c1ccco1 — lower, 87.7%
- Cc1ncc(CC(=O)n2cc(C(=O)c3cc(F)ccc3O)cn2)s1 — lower, 92.9%
- COc1ccc(C(CC(=O)O)NC(=O)C2CCCCC2)cc1 (stereo not given) — lower, 98.9%

Point of comparison: `CN1C2=CC=CC=CC2=[N+](C)C12C=CC(=[N+]([O-])[O-])C=C2[N+](=O)[O-]` (stereo not given), “viability” value 80.8% [at 25 µM]. Against it:
- CCC(C)NC(=O)c1cn(CC)c2cc(N3CCN(C)CC3)c(F)cc2c1=O (stereo not given) — higher, 108% [at 25 µM]
- COCCN1CC(=O)N2C(c3cccc(OC)c3)c3[nH]c4ccccc4c3C[C@H]2C1=O (stereo not given in full) — higher, 94.5% [at 25 µM]
- COc1ccc(NC(=O)c2ccc3nc[nH]c3c2)cc1 — higher, 98.5% [at 25 µM]
